HT1080 IDH1KD tx: kills HT-1080 cells with IDH1 knockdown | HT-1080 IDH1 knockdown viability, ATP luminescence, 48 h | Potency, µM (top dose mostly 46.1 µM), usual class: cytotoxic | hit rate 2% among 360,000
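In this qHTS, HT-1080 cells depleted of IDH1 are exposed for 48 h at 37 °C to compound titrations. Toxicity is scored from CellTiter-Glo luminescence, with DMSO as full viability and medium alone as none.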
MCF10A rerep: DNA re-replication induction in MCF 10a cells | AID 624296 | MCF 10A DNA re-replication, Hoechst nuclear intensity, 48 h | Potency, µM (top dose mostly 46.1 µM), actives largely listed as activators | hit rate 2.9% among 350,000; note: nearly all actives have a fitted effect of over 50% in size
KB-3-1 tox: kills parental KB-3-1 adenocarcinoma cells. AID 1347075. KB-3-1 viability, CellTiter-Glo ATP luminescence, 72 h. Potency, µM (highest dose often 46.1 µM), hits mostly cytotoxic. hit rate 1.4% among 400,000; note: nearly all actives have a fitted effect of over 60% in size
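Parental KB-3-1 adenocarcinoma cells in phenol-red-free DMEM with 10% FBS were pin-treated with compounds at several concentrations, incubated 72 h at 37 °C, and viability read by CellTiter-Glo luminescence; concentration-effect curves were fitted after normalization.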
HT1080NT lethal: kills 2HG-producing HT-1080-NT fibrosarcoma cells; AID 686970; HT-1080-NT fibrosarcoma viability, CellTiter-Glo ATP luminescence, 48 h; Potency, µM (series often up to 46.1 µM), usual class: cytotoxic; hit rate 1.6% among 360,000;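 note: NT is the 2HG producing partner of a matched IDH1 knockdown line; nearly all actives have a fitted effect of over 55% in size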
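Toxicity toward the 2HG-producing NT line was scored as %Activity, normalised to DMSO and no-cell wells, from CellTiter-Glo luminescence after 48 hours' treatment.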
KB-V1 MDR tox: KB-V1 MDR subline cytotoxicity; KB-V1 MDR cells viability, CellTiter-Glo, 72 h; Potency, µM (top dose mostly 46.1 µM), usual class: cytotoxic; hit rate 3.4% among 400,000; AID 1347076; note: nearly all actives have a fitted effect of over 60% in size
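Following 72 h at 37 degrees C with compound, KB-V1 cell viability was read by CellTiter-Glo luminescence, medium being phenol-red-free DMEM plus 10% FBS; concentration-response parameters came from normalized, curve-fitted qHTS data.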
SW480 rereplic: induces DNA re-replication in SW480 colon adenocarcinoma cells; SW480 DNA re-replication, Hoechst DNA content imaging, 48 h; hit rate 1.8% among 340,000; Potency, µM (doses to about 46.1 µM), hits mostly activators; note: nearly all actives have a fitted effect of over 55% in size
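SW480 cells exposed to compounds for 48 hr at 37 C, 5% CO2, then Hoechst-stained 40 min. Nuclear DNA content imaged by fluorescence scanning (405 nm excitation, 500-530 nm emission); re-replication scored as increased high-intensity nuclei.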
Numbers stand for hits; . = inactive; ? = inconclusive; / = not tested or not shown; ! = not active in a repeat; [ ] = remark or other dose. Rows were chosen to be rich in hits. Some 8% of all compounds tested hit in one or more screens of this group. Calls come from the whole dose curve; as a rule, active = well fitted curve in the direction sought with a large enough effect; inconclusive = small, poorly fitted or top-dose-only effect, or another doubt; inactive = no such curve, though single readings can be large; an effect the other way counts as inactive or inconclusive.

SMILES	HT1080 IDH1KD tx	MCF10A rerep	KB-3-1 tox	HT1080NT lethal	KB-V1 MDR tox	SW480 rereplic
Nc1nnnn1/N=C/C(Br)=C/c1ccccc1	9.2µM	2.6µM	?	.	?	2.8µM
COc1ccccc1NC(=O)CN1C(=O)CC(c2ccc(C)c(C)c2)=Nc2ccccc21	/	/	.	/	16µM	/
O=C(CCCN1CCC(C(=O)c2ccc(F)cc2)CC1)c1ccc(F)cc1	.	21µM!	.	.	.	.
CC(C)Cn1c(N)c(C(=O)COC(=O)c2cc(-c3ccccc3)nc3ccccc23)c(=O)n(C)c1=O	.	.	?	.	?	.
CC(C)NC(=O)Cn1cnc2c(cnn2-c2ccc(F)cc2)c1=O	.	.	.	.	.	.
COc1ccc(C)cc1NC(=O)c1c(C(=O)Nc2cccc(C)c2C)sc2nc(C)cc(=O)n12	/	/	.	/	?	/
COc1ccc(OC)c(-c2oc3ccccc3c(=O)c2O)c1	?	.	.	?	.	?
O=C(CSc1nc2ccccc2s1)N1CCCCC1	.	.	.	.	.	.
O=C(CSc1ccccc1)N1CCN(S(=O)(=O)c2ccccc2)CC1	.	.	.	.	.	.
Cc1cccc(OCCOC(=O)c2c(-c3ccccc3)noc2C)c1	?	18µM	?	?	?	8.2µM
COc1ccc(O)c(-c2cc(-c3ccc(F)cc3)n[nH]2)c1	23.1µM	?	.	?	.	.
CCOC(=O)Cc1c(C)nc2cc(-c3ccc(C(C)(C)C)cc3)nn2c1C	/	/	.	/	.	/
Cc1sc(NC(=O)/C=C/C(=O)O)c(C(N)=O)c1-c1ccc(C(C)(C)C)cc1	21µM	21µM	.	?	.	?
COc1ccccc1Nc1nc(N)nc(CSc2nccc(C)n2)n1	.	.	.	.	.	.
O=C(CCCOc1ccc(Cl)cc1Cl)Nc1cc(S(=O)(=O)N2CCOCC2)ccc1N1CCOCC1	.	.	.	.	6.5µM	.
CCOC(=O)C1=C(C)Nc2ncnn2C1/C=C/c1ccccc1 (centres undefined)	?	.	?	?	10µM	?
O=C(NC(c1ccc(F)cc1)c1ccc2ccccc2n1)C1CCN(CCOc2ccc(Cl)cc2Cl)CC1 (centres undefined)	12µM	/	?	?	?	/
Cc1cccnc1C(NC(=O)C1CCN(Cc2ccc(Cl)cc2)CC1)c1ccccc1 (centres undefined)	?	/	.	?	.	/
COc1cc2c(cc1NC(=O)C(C)Oc1ccccc1)oc1ccccc12 (centres undefined)	/	/	.	/	.	/
O=C1Nc2ccc(Br)cc2/C1=C/C1CC=CCC1 (centres undefined)	21µM	?	?	?	.	?
C[C@@H]1CN([C@H](C)CO)C(=O)c2c(c3ccccc3n2C)-c2ccccc2CO[C@H]1CN(C)Cc1ccc(C(F)(F)F)cc1	18µM	/	?	?	.	/
COC(=O)c1ccc(COC(=O)c2ccc(N(C)C)cc2)cc1	.[9.24 µM]	8.2µM	.	.	.	?
Cc1ccc(CN2c3ccccc3-c3nc(SCC(=O)NCCc4ccccc4)ncc3S2(=O)=O)cc1	/	/	.	/	.	/
Cc1ccnc(SCCn2c(N3CCC(C)CC3)nc3c2c(=O)n(C)c(=O)n3C)n1	.	.	.	.[9.24 µM]	.	.
Cc1ccc(Cn2ccc(NC(=O)c3cc(-c4cccc(Cl)c4)on3)n2)cc1	.	?	.	.	15µM	.
Cc1ccc(-c2nnc(SC(C)C(=O)NCc3ccco3)n2C)cc1 (centres undefined)	/	/	.	/	.	/
CC(=O)N1CCc2cc(Br)cc(S(=O)(=O)N3CCC(C(=O)Nc4cccc(C)c4C)CC3)c21	/	/	?	/	.	/
CCC(=O)N1CCc2cc(Br)cc(S(=O)(=O)N3CCCC(C(=O)NCc4ccccc4)C3)c21 (centres undefined)	/	/	?	/	.	/
COc1ccc(C(=O)Nc2ccc(N(C)Cc3ccccc3)c(C(=O)O)c2)cc1	/	/	.	/	.	/
